According to PubChem BioAssay AID1781 (National Center for Advancing Translational Sciences (NCATS), 2009):
Results filed as inconclusive are left out. The source made the active and inactive calls. Calls follow the shape of the dose curve; as a rule, active = well fitted curve in the direction sought with a large enough effect; inconclusive = small, poorly fitted or top-dose-only effect, or effect the other way, or another doubt; inactive = no such curve, though single readings can be large or run the other way.

target: Pyruvate kinase PKLR (Homo sapiens) (UniProt P30613); experiment: Confirmation Concentration-Response Assay for Activators of Human Liver Pyruvate Kinase; conditions: purified hPK-L, Kinase-Glo ATP luminescence, 1 h; series mostly up to 57.5 µM
Sequence (P30613 whole entry, looked up): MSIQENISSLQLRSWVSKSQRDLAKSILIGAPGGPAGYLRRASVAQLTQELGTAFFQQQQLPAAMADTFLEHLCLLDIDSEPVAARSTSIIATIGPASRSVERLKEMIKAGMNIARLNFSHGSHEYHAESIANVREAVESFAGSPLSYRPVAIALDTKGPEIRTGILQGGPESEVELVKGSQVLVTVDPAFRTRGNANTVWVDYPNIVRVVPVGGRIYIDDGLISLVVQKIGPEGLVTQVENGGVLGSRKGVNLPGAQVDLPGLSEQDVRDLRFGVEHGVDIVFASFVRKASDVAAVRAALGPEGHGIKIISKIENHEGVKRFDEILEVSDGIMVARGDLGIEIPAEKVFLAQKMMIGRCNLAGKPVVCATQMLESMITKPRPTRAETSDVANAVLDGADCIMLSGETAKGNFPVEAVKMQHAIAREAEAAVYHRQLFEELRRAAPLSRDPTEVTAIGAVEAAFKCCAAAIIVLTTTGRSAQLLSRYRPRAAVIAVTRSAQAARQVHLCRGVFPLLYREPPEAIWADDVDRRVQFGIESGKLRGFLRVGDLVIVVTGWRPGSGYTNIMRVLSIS
Excerpt: Confirmatory assay NIH Chemical Genomics Center [NCGC] Matthew G. Vander Heiden, M.D., Ph.D. [Harvard Medical School, 77 Avenue Louis Pasteur, Boston, MA 02115] NCGC Assay Overview: Human pyruvate kinase liver (hPK-L) enzyme was supplied as a highly purified (>95% pure) preparation from Harvard Medical School and assayed for its ability to generate ATP from ADP using phosphoenolpyruvate (PEP) as a substrate. ATP generation was detected in a coupled reaction by luciferase-mediated luminescence, an ATP-dependent process. Pyruvate kinase substrates, PEP and ADP, were present in the assay at Km and approximately 10-fold below Km respectively. The enzyme was assayed at an intermediate level of activity to screen for both inhibitors and activators.
NCGC Assay Protocol Summary for L-isoform: Three uL of substrate mix (at r.t.) in assay buffer (50 mM Imidazole pH7.2, 50 mM KCl, 7 mM MgCl2, 0.01% Tween 20, 0.05% BSA) was dispensed into white solid bottom 1,536 well microtiter plates so that the final concentrations of substrates in the assay were 0.1 mM ADP and 0.5 mM PEP. 23 nL of compound were delivered by a pin tool and 1 uL of enzyme mix (final concentration of 0.1 nM) in assay buffer (4 degree Celsius) was added. Plates were incubated at room temperature for 1 hour. Two uL of detection mix (Kinase-Glo, Promega; at 4 degree Celsius protected from light) was added and luminescence read by a ViewLux (Perkin Elmer) at 1 second exposure/plate. Data were normalized to the uninhibited (row 31). Additionally, a no enzyme and 5-fold enzyme control was dispensed in row 32, split equally between the two conditions.

outcome, inactive:
CCc1cc2c(s1)c1cnn(Cc3ccccc3F)c(=O)c1n2C
Cc1ccc(Cn2ncc3c4sc(C)cc4n(C)c3c2=O)c(C)c1
O=S(=O)(c1ccc2c(c1)OCO2)N1CCN(S(=O)(=O)c2c(F)cccc2F)CC1
Cc1cc2c(s1)c1cnn(Cc3ccc(C(F)(F)F)cc3)c(=O)c1n2C
CN1CCOc2ccc(S(=O)(=O)N3CCN(S(=O)(=O)c4c(F)cccc4F)CC3)cc21
Cc1cc2c(s1)c1cnn(Cc3ccccc3)c(=O)c1n2C
CC1(C)CCc2cc(S(=O)(=O)N3CCN(S(=O)(=O)c4c(F)cccc4F)CC3)ccc2O1
Cn1c2cc(CO)sc2c2cnn(Cc3ccccc3F)c(=O)c21
Cc1cc2c(s1)c1cnn(Cc3c(F)cccc3Cl)c(=O)c1n2C
O=C(c1ccc2c(c1)OCCO2)N1CCN(S(=O)(=O)c2c(F)cccc2F)CC1
O=S(=O)(NC1CCC(NS(=O)(=O)c2c(F)cccc2F)CC1)c1ccc2c(c1)OCCO2 (stereo not given)
O=S(=O)(c1cccc(C(F)(F)F)c1)N1CCN(S(=O)(=O)c2ccc3c(c2)OCCO3)CC1
O=S(=O)(NC1CCN(S(=O)(=O)c2ccc3c(c2)OCCO3)CC1)c1c(F)cccc1F
Cn1c2ccsc2c2cnn(Cc3ccccc3F)c(=O)c21
Cn1c2cc([N+](=O)[O-])sc2c2cnn(Cc3ccccc3F)c(=O)c21
Cc1cc2c(s1)c1cnn(Cc3cccc(Cl)c3)c(=O)c1n2C
Cc1cc2c(s1)c1cnn(Cc3cccc(F)c3)c(=O)c1n2C
Cc1cc2c(s1)c1cnn(Cc3ccc(C(F)(F)F)cc3F)c(=O)c1n2C
COc1cc(F)c(S(=O)(=O)N2CCN(S(=O)(=O)c3ccc4c(c3)OCCO4)CC2)c(F)c1
CC(O)c1cc2c(s1)c1cnn(Cc3ccccc3F)c(=O)c1n2C (stereo not given)
Cc1nc2ccc(S(=O)(=O)N3CCN(S(=O)(=O)c4c(F)cccc4F)CC3)cc2s1
O=S(=O)(c1ccc2ccccc2c1)N1CCN(S(=O)(=O)c2c(F)cccc2F)CC1
COc1ccc(Cn2ncc3c4sc(C)cc4n(C)c3c2=O)cc1F
CC(C)c1cc2c(s1)c1cnn(Cc3ccccc3F)c(=O)c1n2C
CSc1cc2c(s1)c1cnn(Cc3ccccc3F)c(=O)c1n2C
Cc1cc2c(s1)c1c(C)nn(Cc3ccccc3F)c(=O)c1n2C
COc1ccc(S(=O)(=O)N2CCN(S(=O)(=O)c3c(F)cccc3F)CC2)cc1
O=S(=O)(c1c(F)cccc1F)N1CCN(S(=O)(=O)c2c(F)cccc2F)CC1
Cc1cc2c(s1)c1cnn(Cc3ccc(F)cc3)c(=O)c1n2C
Cc1cc2c(s1)c1cnn(Cc3ccccc3F)c(=O)c1n2C
Cc1cc2c(s1)c1cnn(Cc3ccccc3Cl)c(=O)c1n2C
CC(=O)c1cc2c(s1)c1cnn(Cc3ccccc3F)c(=O)c1n2C
Cc1cc2c(s1)c1cnn(Cc3ccc(F)c(F)c3F)c(=O)c1n2C
Cn1c2cc(C=O)sc2c2cnn(Cc3ccccc3F)c(=O)c21
Cc1cc2c(s1)c1cnn(Cc3cccc(Cn4ncc5c6sc(C)cc6n(C)c5c4=O)c3F)c(=O)c1n2C
